Hits are enriched below; roughly 2.3% of the tested compounds scored in any of these assays.
BCLXL inh: inhibitors of human Bcl-xL; Q07817; GST-Bcl-xL / FITC-Bim BH3 peptide fluorescence polarization; inhibition, % at 10.9 µM; hit rate 0.7% among 320,000; AID 2129;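 active = inhibition above the mean of all tested compounds plus 3 SD, cutoff set per campaign, cut at about 30% in these data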;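 also: 0% = DMSO wells and 100% = unlabeled Bim-BH3 peptide competitor; inhibitors lower millipolarization by displacing the labeled peptide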
Target sequence (Q07817 whole entry, looked up): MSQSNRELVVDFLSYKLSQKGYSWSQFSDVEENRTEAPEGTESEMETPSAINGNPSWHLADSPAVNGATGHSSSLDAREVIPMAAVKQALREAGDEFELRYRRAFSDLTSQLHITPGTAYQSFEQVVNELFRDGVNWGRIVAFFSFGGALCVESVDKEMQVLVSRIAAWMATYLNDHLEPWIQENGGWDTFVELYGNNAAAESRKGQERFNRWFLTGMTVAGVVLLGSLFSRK
Mcl-1 Bim block: disrupts Bim peptide binding to human Mcl-1; Q07820; Bead-based flow cytometry, Bim peptide-Mcl-1 binding; inhibition, % at 10 µM; hit rate 0.1% among 190,000; AID 1009; in the data active = inhibition above about 40%;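 also: 0% = no compound tracer wells and 100% = peptide blocker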
GLD-1 RNA inh: GLD-1-TGE RNA interaction inhibition (C. elegans) | Q17339 | inhibition, % at 5.96 µM | hit rate 0.44% among 320,000 | purified GLD-1 + fluorescein TGE RNA, fluorescence polarization;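 active = percent inhibition above a per-plate cutoff, the plate mean of test compounds plus 3 SD, cut at about 30% in these data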;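 also: 0% = DMSO wells with GLD-1 and probe and 100% = wells lacking GLD-1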
MCL1 BIM primary: inhibitors of human MCL1 binding to BIM-BH3 peptide; Q07820; GST-MCL1 / FITC-Bim-BH3 fluorescence polarization; inhibition, % at 10.9 µM; hit rate 0.68% among 320,000;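 active = inhibition above the mean inhibition of all tested compounds plus 3 SD, set per campaign, cut at about 40% in these data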;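 also: 0% = DMSO wells and 100% = unlabeled Bim-BH3 peptide control; higher means more loss of mP so more displacement of Bim peptide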
Mcl1-Bid inh: Mcl-1/Bid interaction inhibition. Q07820. TR-FRET Mcl-1/Bid-Dy647 peptide binding, 1536-well. inhibition, % at 21.7 µM. hit rate 0.97% among 220,000. AID 1021;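 active = compounds that cut the binding signal by more than half at the single screening dose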;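 also: His-tagged Mcl-1 with europium anti-His antibody binding Bid BH3 peptide; 0% = Mcl-1 plus peptide wells and 100% = peptide-only wells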
Mcl1 Noxa PPI: disrupts binding of human Mcl-1 to Noxa peptide. Q07820. TR-FRET Mcl-1/Noxa peptide binding, 2 h. inhibition, % at 21.7 µM. hit rate 1.5% among 220,000;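 active = compounds that cut the protein-peptide binding signal by more than 50% relative to plate controls in a single-dose test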;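 also: His-tagged Mcl-1 with rhodamine Noxa BH3 peptide and terbium anti-His antibody; 0% = Mcl-1 plus Noxa peptide wells and 100% = peptide-only wells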
BCLXL inh confirm: Bcl-xL (human) inhibition, MCL1 counter-screen confirmation | shares compounds with MCL1 BIM primary | GST-Bcl-xL / FITC-Bim BH3 peptide FP binding | inhibition, % at 10.9 µM | hit rate 54% among 1,700 | AID 2166;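 active = inhibition above a cutoff equal to the mean inhibition of all tested compounds plus 3 SD, cut at about 30% in these data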;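 also: 0% = DMSO wells and 100% = unlabeled Bim BH3 control peptide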
MCL1 inh confirm: confirmation of human MCL1 and BIM-BH3 interaction inhibitors. shares compounds with MCL1 BIM primary. GST-MCL1 / FITC-Bim-BH3 fluorescence polarization. inhibition, % at 10.9 µM. hit rate 61% among 1,700. AID 2168;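 active = inhibition above the average of all tested compounds plus 3 SD, cut at about 40% in these data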;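 also: 0% = DMSO wells and 100% = unlabeled Bim-BH3 control peptide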
Starred values were filed as active, the others as inactive; / = not tested or not shown; + = active, no number.

SMILES	BCLXL inh	Mcl-1 Bim block	GLD-1 RNA inh	MCL1 BIM primary	Mcl1-Bid inh	Mcl1 Noxa PPI	BCLXL inh confirm	MCL1 inh confirm
COc1ccc2[nH]c(C(=O)Nc3ncc(C)cc3Br)cc2c1	14	/	8	52*	-8	-5	4	1
Cn1nccc1C(=O)NC1CCCc2c1cnn2-c1ccc(C(C)(C)C)cc1 (stereo unspecified)	0	/	2	4	/	/	/	/
CCOc1cc(/C=N/NC(N)=O)ccc1OCC(=O)Nc1ccc(C)c(C)c1	3	3	-5	2	-3	17	/	/
CCSC1=N/C(=C\c2ccc(-c3ccccc3[N+](=O)[O-])o2)C(=O)S1	74*	-1	48*	90*	-19	48	120*	141*
O=[N+]([O-])c1ccc(/C=N\NS(=O)(=O)c2ccc(F)cc2)o1	4	/	1	5	/	/	/	/
C=CCOc1ccc(/C=C2\SC(=Nc3cccnc3)NC2=O)cc1	64*	/	0	64*	-4	37	65*	74*
Nc1nc(=S)c2ncn(C3OC(CO)C(O)C3O)c2[nH]1 (stereo unspecified)	28	/	-6	82*	-119	89*	15	47*
CCCC1OC23CCCCC2C(C#N)(C(=N)O3)C1(C#N)C#N (stereo unspecified)	55*	-1	55*	56*	-13	6	17	16
N#C/C(=C\c1cccs1)C(=O)Nc1ccccn1	55*	/	30	57*	-10	18	49*	71*
CC(C)(C)c1cc[n+](-c2[nH]c(=O)sc2/C=N/NC(=O)c2ccccc2[O-])cc1	97*	/	70*	126*	/	/	84*	129*
CCOC(=O)c1c(OCC)[nH]c2c1cc(O)c1ccccc12	16	8	16	42*	-23	75*	56*	73*
O=C(CCCN1C(=O)/C(=C\c2cccs2)SC1=S)Nc1cccc(C(=O)O)c1	1	0	21	13	-19	15	/	/
CCOC(=O)C1CCCN(C(=O)CCCn2c(=O)c3cccn3c3cccnc32)C1 (stereo unspecified)	1	/	5	-9	/	/	/	/
O=C(CSc1ccc(Cl)cc1)c1ccco1	17	-1	1	64*	4	41	23	75*
CN1C(=O)c2ccccc2NC(=O)[C@]12O[C@@H]2c1cccc(O)c1	62*	/	26	65*	-96	16	56*	69*
COc1ccccc1NS(=O)(=O)c1cc2c3c(c1)CCN3C(=O)CC2	1	/	0	0	/	/	/	/
Cc1ccc(NC(=O)COC(=O)c2cccc(N3C(=O)c4ccccc4C3=O)c2)cc1	5	/	2	7	-61	1	/	/
Cc1ccc(-n2ncc3c2CCCC3NC(=O)CCc2cnccn2)cc1C (stereo unspecified)	12	/	-3	2	/	/	/	/
COc1ccc(OCc2cc(C(=O)N3CCCC(O)C3)no2)c2ccccc12 (stereo unspecified)	0	/	6	0	/	/	/	/
O=C1c2ccccc2C(=O)c2c1cccc2N1CCCC1	16	-2	6	21	-60	17	/	/
O=C(Cc1ccccc1)NNc1c2ccccc2nc2ccccc12	-2	-1	7	4	-45	5	/	/
COc1ccc(N=Nc2nc3ccc(Br)cc3n2C)cc1	+	0	176*	+	-3	20	88*	116*
CCOC(=O)c1cc(-c2ccc(/C=C3/C(=O)NC(=O)C(C#N)=C3C)o2)ccc1Cl	85*	2	42*	121*	93*	102*	105*	150*
CN=c1scc(-c2cccs2)n1/N=C/c1ccc(O)c(O)c1O	22	3	8	53*	-50	108*	68*	56*
COc1ccc(NC(=O)c2cccc(-c3ccc(O)cc3)c2)cn1	144*	/	135*	179*	/	/	107*	133*
Cc1cc(=O)oc2cc(OCc3ccc(C(=O)OCC(=O)NC4CCS(=O)(=O)C4)cc3)ccc12 (stereo unspecified)	7	/	7	7	-24	10	/	/
CC(=O)N1CCN(CC(=O)NC(=O)Nc2ccc3c(c2)OCCO3)CC1	1	/	9	0	/	/	/	/

Screening results deposited in PubChem by several laboratories.
